{
  "source": "PubChem BioAssay AID2685",
  "about": "(National Center for Advancing Translational Sciences (NCATS), 2010)",
  "note": "Out of some 320,000 compounds screened, about 2,100 (0.66%) were called active. Another 53% or so got no clear call; they are omitted. The call rests on the fitted dose curve; in most records, active means well fitted inhibition curve with a large enough effect in the signal ratio, with a control signal flat (not every such curve was filed as active); inconclusive means small, poorly fitted or top-dose-only effect, or effect the other way, or a change in a side signal; inactive means flat fitted curve, though single readings scatter; the % refers to the signal ratio. Many of the other results were omitted from the sample, so actives are more common in it than they were. Potency means the concentration at half of the fitted maximal effect.",
  "data": [
    {"test": "qHTS Assay for Lipid Storage Modulators in Drosophila S3 Cells;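 on cell number change: cells counted by Cell Tracker Red CMTPX staining in the red channel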; on lipid storage change, negative = inhibition: on the % scale 0 is the no-effect control and ±100 the full control effect", "conditions": "BODIPY lipid droplet fluorescence, 18-24 h, cells fed with added oleic acid; cell number change: measured here: cell count max response; series mostly up to 46.1 µM; lipid storage change, negative = inhibition: at the top concentration", "summary_of_the_method": "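Laser-scanning cytometry quantifies lipid droplet accumulation (500–530 nm total intensity; droplet/cell object ratio) in oleic acid-fed (400 uM added) Drosophila S3 cells treated with a concentration series. 20 uM Triacsin C defined 100% inhibition.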", "units": {"cell number change": "%"}, "values": [
      {"smiles": "CNc1oc(C)nc1S(=O)(=O)c1ccc(C)cc1", "lipid storage change, negative = inhibition": "-9.91% (inactive)", "cell number change": -20.3},
      {"smiles": "CCCN1CCc2c(sc(NC(=O)c3ccc(S(=O)(=O)N(C)c4ccccc4)cc3)c2C(N)=O)C1", "Potency": "13 µM (active)", "cell number change": -20.7},
      {"smiles": "O=C(CCN1C(=O)/C(=C/c2cccs2)SC1=S)Nc1ccccc1O", "Potency": "3.66 µM (active)", "cell number change": 13.5},
      {"smiles": "O=C(Nc1nccs1)c1ccc(-c2ccc(Cl)cc2Cl)o1", "outcome": "inactive", "cell number change": -16.9},
      {"smiles": "CC(=O)N1CCN(CCN=CC2=C(O)CC(c3cccs3)CC2=O)CC1", "note": "(centres undefined)", "Potency": "20.6 µM (active)", "cell number change": -26.6},
      {"smiles": "COc1ccc(NC(=O)c2cccc(NC(=O)c3ccccc3)c2)c(OC)c1", "outcome": "inactive", "cell number change": -2.85},
      {"smiles": "O=C(N/N=C/c1ccccn1)c1cc(-c2ccncc2)nc2ccccc12", "lipid storage change, negative = inhibition": "24.3% (inactive)", "cell number change": 0.674},
      {"smiles": "CCOC(=O)CNc1c(-c2ccc(O)cc2)nc2ccccn12", "lipid storage change, negative = inhibition": "21.7% (inactive)", "cell number change": 4.87},
      {"smiles": "O=C(C#Cc1ccccc1)Nc1cccc(F)c1", "Potency": "1.16 µM (active)", "cell number change": -19.6},
      {"smiles": "Cc1nc2nc(SCc3ccccc3)[nH]n2c(=O)c1CCC(C)C", "lipid storage change, negative = inhibition": "-19.4% (inactive)", "cell number change": 19.7},
      {"smiles": "Cc1cccn2c(=O)c3cc(C(N)=S)c(=N)n(CCCOC(C)C)c3nc12", "Potency": "9.2 µM (active)", "cell number change": 3.82},
      {"smiles": "CN(/N=C/c1cc(Cl)ccc1O)C1=NS(=O)(=O)c2ccccc21", "Potency": "3.66 µM (active)", "cell number change": 12.6},
      {"smiles": "CC(Cl)C(=O)Nc1cc(C(F)(F)F)ccc1N1CCOCC1", "note": "(centres undefined)", "lipid storage change, negative = inhibition": "10% (inactive)", "cell number change": -4.52},
      {"smiles": "Cn1c(C(=O)NCC2CCCO2)cc2c(=O)[nH]c3ccccc3c21", "note": "(centres undefined)", "lipid storage change, negative = inhibition": "-0.25% (inactive)", "cell number change": 4.34},
      {"smiles": "COc1ccccc1N1CCN(C(=O)c2cc(C)oc2C)CC1", "outcome": "inactive", "cell number change": 9.51},
      {"smiles": "CCN(CC)CCNC(=O)c1cc(Br)c(N)cc1OC", "lipid storage change, negative = inhibition": "1.26% (inactive)", "cell number change": 6.76},
      {"smiles": "CCCCN(C(=S)NC(=O)c1ccccc1)c1c(N)n(Cc2ccccc2)c(=O)[nH]c1=O", "lipid storage change, negative = inhibition": "-6.94% (inactive)", "cell number change": -12.7},
      {"smiles": "CCC(=O)Nc1ccc(S(=O)(=O)Nc2c(NC)c3ccccc3oc2=O)cc1", "Potency": "18.4 µM (active)", "cell number change": 8.07},
      {"smiles": "O=C(OCc1ccc(Cl)c(Cl)c1)c1ccc[nH]1", "lipid storage change, negative = inhibition": "-19.8% (inactive)", "cell number change": 0.855},
      {"smiles": "C/C(=N\\NC(=O)c1c([N+](=O)[O-])c(C)nn1C)c1ccc(NC(=O)C2CCCC2)cc1", "lipid storage change, negative = inhibition": "-5.01% (inactive)", "cell number change": 5.28},
      {"smiles": "Cc1cccc(C)c1OCc1nnc(SCC(=O)Nc2ccccc2F)o1", "lipid storage change, negative = inhibition": "29.6% (inactive)", "cell number change": -7.4},
      {"smiles": "CCOC(=O)C1(Cc2cccc(Cl)c2)CCCN(C(=O)c2cn[nH]c2)C1", "note": "(centres undefined)", "lipid storage change, negative = inhibition": "-0.385% (inactive)", "cell number change": -11.4},
      {"smiles": "CCCOc1ccc(/C=N/Nc2ccc(C(=O)O)cc2)c(OCCC)c1", "lipid storage change, negative = inhibition": "15.7% (inactive)", "cell number change": 9.43},
      {"smiles": "O=C(c1ccncc1)N1CCN(C2CCCCC2)CC1", "lipid storage change, negative = inhibition": "-5.89% (inactive)", "cell number change": 9.31},
      {"smiles": "CC1Cc2ccccc2N1C(=O)CSc1ccccc1", "note": "(centres undefined)", "lipid storage change, negative = inhibition": "14.5% (inactive)", "cell number change": -23.8},
      {"smiles": "Cc1cccc(CSCCNC(=O)CSCc2ccc([N+](=O)[O-])cc2)c1", "Potency": "14.6 µM (active)", "cell number change": -21.3},
      {"smiles": "CCN(C(=O)CN1CCN(c2ccccc2)CC1)c1c(N)n(Cc2ccccc2)c(=O)[nH]c1=O", "Potency": "13 µM (active)", "cell number change": -21.7},
      {"smiles": "O=C(/C(=C/c1ccccc1)c1ccccc1)N1CCCCC1", "lipid storage change, negative = inhibition": "-0.342% (inactive)", "cell number change": -13.6},
      {"smiles": "CCOC(=O)c1ccc(N2C(=O)c3n[nH]c(C)c3C2c2ccc(OC)cc2)cc1", "note": "(centres undefined)", "outcome": "inactive", "cell number change": -20.7},
      {"smiles": "COc1ccc(N2C(=S)NC3CS(=O)(=O)CC32)cc1", "note": "(centres undefined)", "outcome": "inactive", "cell number change": 0.125},
      {"smiles": "CC1=CC(C)C2C(=O)N(c3ccccc3)NC(=O)C2C1", "note": "(centres undefined)", "lipid storage change, negative = inhibition": "8.05% (inactive)", "cell number change": 6.7},
      {"smiles": "CC(C)OC(=O)/C(C#N)=C\\c1cccnc1", "lipid storage change, negative = inhibition": "2.35% (inactive)", "cell number change": 5.73},
      {"smiles": "OCCC1CN(Cc2ccncc2)CCN1C1CCCC1", "note": "(centres undefined)", "lipid storage change, negative = inhibition": "-2.02% (inactive)", "cell number change": -1.79},
      {"smiles": "COc1cc(C(=O)NCCC2=CCCCC2)ccc1OC1CCN(C(C)=O)CC1", "outcome": "inactive", "cell number change": 8.8},
      {"smiles": "COc1ccc(Cl)cc1S(=O)(=O)N(C)CC(=O)NCc1ccc2c(c1)OCO2", "lipid storage change, negative = inhibition": "-3.57% (inactive)", "cell number change": 13.5},
      {"smiles": "COCC(C)NC(=O)COc1ccc(Cl)cc1Cl", "note": "(centres undefined)", "lipid storage change, negative = inhibition": "8.5% (inactive)", "cell number change": 14.4},
      {"smiles": "COc1ccc(S(=O)(=O)N2CCN(C(c3ccccc3)c3ccccc3)CC2)cc1NC(C)=O", "lipid storage change, negative = inhibition": "-2.59% (inactive)", "cell number change": 5.87},
      {"smiles": "O=C(O)c1cc(N=Nc2c(O)ccc3ccccc23)cc(C(=O)O)c1", "lipid storage change, negative = inhibition": "-24.9% (inactive)", "cell number change": 0.308},
      {"smiles": "O=C(CSCc1ccc(F)cc1)Nc1ccc(F)cc1", "outcome": "inactive", "cell number change": 14.6},
      {"smiles": "CCN1C(=O)[C@H]2[C@@H](c3ccc(-c4ccc(OC)cc4)c(OC)c3)N3CCCC[C@@]3(C(=O)OC)[C@H]2C1=O", "Potency": "5.8 µM (active)", "cell number change": -0.765},
      {"smiles": "CCc1ccc(C(=O)C(C)OC(=O)Cc2n[nH]c(=O)c3ccccc23)cc1", "note": "(centres undefined)", "Potency": "13 µM (active)", "cell number change": -26.4},
      {"smiles": "O=C(O)c1c2c(nc3ccc(F)cc13)CCC2", "lipid storage change, negative = inhibition": "-2.17% (inactive)", "cell number change": -14.4},
      {"smiles": "CC(Sc1ccccc1)C(=O)N1CCN(S(=O)(=O)c2cccc(Br)c2)CC1", "note": "(centres undefined)", "outcome": "inactive"},
      {"smiles": "COc1ccc(NC(=O)CSCc2cc(=O)n3c(C)csc3n2)cc1", "outcome": "inactive", "cell number change": 4.18},
      {"smiles": "CC(C)(C)c1ccc(C(=O)NC(=S)N2CCOCC2)cc1", "cell number change": 8.33, "outcome": "inactive [at 0.369 µM]"},
      {"smiles": "CCC(=O)Nc1ccc(S(=O)(=O)Nc2ccc(Cl)nn2)cc1", "lipid storage change, negative = inhibition": "1.32% (inactive)", "cell number change": -1.17},
      {"smiles": "CCc1ccc(/C=C(\\C)C(=O)c2c(C)cc(C)[nH]c2=O)cc1", "lipid storage change, negative = inhibition": "3.7% (inactive)", "cell number change": -0.605},
      {"smiles": "Cc1cc(C)cc(C(=O)N2CC(C)OC(C)C2)c1", "note": "(centres undefined)", "outcome": "inactive", "cell number change": 20.2},
      {"smiles": "CCCCN1C(=O)/C(=c2\\sc3nc(=O)c(-c4ccccc4)nn3c2=O)c2ccccc21", "lipid storage change, negative = inhibition": "-21.2% (inactive)", "cell number change": -10.9},
      {"smiles": "Cn1c(C(=O)N2CCN(c3ccc(Cl)cc3)CC2)cc2c(=O)[nH]c3ccccc3c21", "lipid storage change, negative = inhibition": "-2.56% (inactive)", "cell number change": 18.3},
      {"smiles": "COc1ccc(Cl)cc1NC(=S)NC(=O)c1ccco1", "lipid storage change, negative = inhibition": "17.2% (inactive)", "cell number change": 1.24},
      {"smiles": "Cc1ccc(S(=O)(=O)NNC(=O)C2CCCCC2)cc1", "Potency": "0.651 µM (active)", "cell number change": 6.31},
      {"smiles": "CCn1c(NC(=O)c2cccc(Cn3cc(Cl)cn3)c2)nc2ccccc21", "lipid storage change, negative = inhibition": "3.94% (inactive)", "cell number change": -10.4},
      {"smiles": "COC(=O)[C@H](CCSC)NC(=O)Nc1ccc(C(C)=O)cc1", "lipid storage change, negative = inhibition": "-13.7% (inactive)", "cell number change": 0.814},
      {"smiles": "Cn1c(=O)c(=O)n(C)c2cc(S(=O)(=O)N3CCCCCC3)ccc21", "lipid storage change, negative = inhibition": "8.17% (inactive)", "cell number change": 11.2},
      {"smiles": "Cn1c(Cn2c3ccccc3c3ccccc32)n[nH]c1=S", "lipid storage change, negative = inhibition": "2.12% (inactive)", "cell number change": -6.36},
      {"smiles": "O=S1(=O)N=C(Oc2cccc3ccccc23)c2ccccc21", "lipid storage change, negative = inhibition": "-0.954% (inactive)", "cell number change": 3.24},
      {"smiles": "CCc1cc2c(-c3ccccc3)cc(=O)oc2cc1OCC(=O)NCC1CCC(C(=O)O)CC1", "note": "(centres undefined)", "lipid storage change, negative = inhibition": "-3.52% (inactive)", "cell number change": 22.7},
      {"smiles": "CCCCSc1nc2sc3c(c2c(=O)n1-c1ccc(C)cc1)CCN(C)C3", "lipid storage change, negative = inhibition": "-30% (inactive)", "cell number change": 14.8},
      {"smiles": "CC1Cc2ccccc2C(CCc2ccccc2)=N1", "note": "(centres undefined)", "lipid storage change, negative = inhibition": "-0.249% (inactive)", "cell number change": -1.48}
    ]}
  ]
}
